Measurements from ChEMBL document CHEMBL4888484, “Replenishing the malaria drug discovery pipeline: Screening and hit evaluation of the MMV Hit Generation Library 1 (HGL1) against asexual blood stage Plasmodium falciparum ,using a nano luciferase reporter read-out” (2022).
Hit rate of the full screen: of about 150,000 compounds, about 540 (0.36%) showed an effect of 50% or more. Many of the other results were omitted from the sample, so strong results are more common in it than they were.

These compounds were tested on Plasmodium falciparum (assay: Primary screen in NF54 nanoGlo assay, in single point, at 2uM, 72h; a lower Z score goes with more inhibition). Conditions: timepoint 72 hour.
Assay type: functional, Erythrocyte
In the case of `CC1(C(=O)N2CC3CCCCC3C2)CCCC1` (stereo unspecified), the “% Inhibition” value is reported as -24% and the Z score is reported as 2.4. In the case of `NC(=O)[C@@H]1CCCN1C(=O)c1ccnc(OC2CCCCC2)c1`, the “% Inhibition” value is reported as 53% and the Z score is reported as 0.89. In the case of `C[C@H]1CCN(C(=O)c2cccc3c2CCCN3)[C@@H](C)C1`, the “% Inhibition” value is reported as 12% and the Z score is reported as -1.41. For `Cc1c([C@@H](NCC(=O)N2CCC(C(N)=O)CC2)C(C)C)oc2ccccc12`, the “% Inhibition” value was -13% and the Z score was 1.5. In the case of `CCOc1cc2c(cc1CN1CCN(C)[C@]3(CCC(=O)N(C)CC3)C1)CCC2`, the “% Inhibition” value is reported as -10% and the Z score is reported as 1.92. In the case of `CCCC(O)(CCC)CC(=O)N1CCN(C(=O)OCC)CC1`, the “% Inhibition” value is reported as -7% and the Z score is reported as 0.63. `COc1cc([C@H](CC(=O)NC2CCN(Cc3ccccc3)CC2)N2Cc3ccccc3C2=O)cc(OC)c1OC` was tested, and the “% Inhibition” value was 68% and the Z score was -9.85. For `Cc1ccc(C(=O)Nc2ccc(N3CCCN(C(=O)C4CCCC4)CC3)c(C(=O)N3CCCCC3)c2)cc1`, the “% Inhibition” value was -4% and the Z score was 0.58. With `COC[C@H]1CCN(c2nc(-c3ccccn3)nc3c2CCNCC3)C1` the “% Inhibition” value was -2% and the Z score was 0.41. For `Cn1cc(S(=O)(=O)NCc2cc(C3CC3)ncn2)cn1`, the “% Inhibition” value was 16% and the Z score was -2.16. `C#CCn1cnc(-c2ccccc2)c1NC(=O)CCc1ccc(C(C)C)cc1` was tested, and the “% Inhibition” value was -7% and the Z score was 0.8. `NC(=O)CO[C@H]1CCOC[C@H]1NC(=O)c1ccc(Oc2ccccc2)o1` was tested, and the “% Inhibition” value was 4% and the Z score was -0.64. For `OC1CCCCC1N1CCc2sccc2C1` (stereo unspecified), the “% Inhibition” value was -21% and the Z score was 2.66. `CC(C)CCn1nnnc1[C@]1(N(C)C)CCCN(C(=O)c2cccn2C)C1` was tested, and the “% Inhibition” value was 92% and the Z score was 1.07. For `O=C(Cn1ncn2nccc2c1=O)Nc1cc(Cl)cc(Cl)c1`, the “% Inhibition” value was -3% and the Z score was 0.43. With `c1ccc(-c2nc(CN3CCc4ccccc4C3)cs2)cc1` the “% Inhibition” value was -1% and the Z score was 0.12. `O=C(c1ccc(O)cc1)N1CCN(Cc2ccccn2)[C@@H]2CS(=O)(=O)C[C@@H]21` was tested, and the “% Inhibition” value was 3% and the Z score was -0.42. `CNC(=O)c1ccc(NC2CC3CC3C2)nn1` (stereo unspecified) was tested, and the “% Inhibition” value was 6% and the Z score was -0.99. With `CC(C)c1nccn1CC(=O)N(C)[C@@H](C)c1ccc(F)c(F)c1` the “% Inhibition” value was -1% and the Z score was 0.13. `NC(=O)[C@@H]1CN(Cc2ncc(C(F)(F)F)s2)CCO1` was tested, and the “% Inhibition” value was -12% and the Z score was 1.56. With `CC[C@@]1(C)CCCN(C(=O)Cc2c(C)noc2Cl)C1` the “% Inhibition” value was 85% and the Z score was -13.67. `c1ccc(-c2nnc(-c3cccnc3NCc3cccs3)o2)cc1` was tested, and the “% Inhibition” value was -5% and the Z score was 0.8. For `CCOC[C@H]1CCN(C(=O)C2(O)CN(C(=O)OC(C)(C)C)C2)C1`, the “% Inhibition” value was -4% and the Z score was 0.81. `CCc1onc(C)c1NCc1cnc(C(C)(C)C)s1` was tested, and the “% Inhibition” value was 34% and the Z score was 0.74. In the case of `CC(C)C(=O)NCCN(C)Cc1ccc(C#N)cc1Br`, the “% Inhibition” value is reported as -19% and the Z score is reported as 2.19. In the case of `CN(CC(F)(F)F)C(=O)CN1C(=O)c2ccccc2C(C)(C)C1=O`, the “% Inhibition” value is reported as 2% and the Z score is reported as -0.16. `O=C(N[C@H]1CCc2[nH]c3ccc(Br)cc3c2C1)c1ccc(Cl)c(Cl)c1` was tested, and the “% Inhibition” value was -9% and the Z score was 1.26. For `Oc1c2c(nc3ccccc13)CCCCC2`, the “% Inhibition” value was 25% and the Z score was -3.15. For `COc1cccc(NC(=O)Cc2c(C)nn(-c3nc(-c4ccc(C)cc4)cs3)c2C)c1`, the “% Inhibition” value was -13% and the Z score was 1.45. In the case of `O=C(Nc1cnc(-n2ccnc2)nc1)c1ccc(F)cc1`, the “% Inhibition” value is reported as -18% and the Z score is reported as 2.84. For `CCOc1ccc2ccccc2c1C(=O)Nc1cc(C)nn1-c1nc2c(c(=O)[nH]1)CCC2`, the “% Inhibition” value was 92% and the Z score was -17. For `O=C(Nc1cccc2cccnc12)c1ccccn1`, the “% Inhibition” value was 79% and the Z score was -8.04. With `C=C(C)C(=O)Nc1ccc(Cc2ccc(NC(=O)C(=C)C)c(O)c2)cc1O` the “% Inhibition” value was 0% and the Z score was -0.04. With `Cc1ccc(-n2cnc3c2CCN(C(=O)C(=O)Nc2c4c(nn2C)CCCC4)C3)cc1` the “% Inhibition” value was -13% and the Z score was 1.99. For `O=C(c1csnn1)N1CCc2[nH]nc(-c3ccccc3F)c2C1`, the “% Inhibition” value was -7% and the Z score was 1.02. `COc1ccc(CN(Cc2nnn(C)n2)C2CCCCC2)cc1OC` was tested, and the “% Inhibition” value was -7% and the Z score was 1.05. For `O=C(NC1CCc2[nH]cnc2C1)N[C@@H]1CCCc2ccccc21` (stereo partly specified), the “% Inhibition” value was 4% and the Z score was -0.51. `Cc1c([C@H](C)NCc2cncnc2)oc2ccccc12` was tested, and the “% Inhibition” value was -15% and the Z score was 1.68. For `COc1ccc2c(/C=C/c3cc[n+](C)cc3)cn(Cc3ccccc3)c2c1`, the “% Inhibition” value was 68% and the Z score was -6.36. In the case of `O=C(CCc1c(F)cccc1Cl)N1CC(Nc2cnccn2)C1`, the “% Inhibition” value is reported as -6% and the Z score is reported as 0.7. `CCc1noc(C)c1C(=O)Nc1sc2c(c1C(N)=O)CCCCC2` was tested, and the “% Inhibition” value was -23% and the Z score was 2.07. With `c1cc(Oc2ccc3nnnn3n2)cc(-c2nnco2)c1` the “% Inhibition” value was -14% and the Z score was 1.28. `O=C(c1cccs1)N(Cc1ccccn1)c1nc2ccccc2s1` was tested, and the “% Inhibition” value was 4% and the Z score was -0.46. For `COc1ccc(CN2CC[C@@H]3C(=O)NCCCCCCN(Cc4ccncc4)[C@@H]3C2)cc1Cn1ccnc1`, the “% Inhibition” value was 59% and the Z score was -7.78. For `CC(C)=CC1C(C(=O)N(C)CC2COc3ccccc3O2)C1(C)C` (stereo unspecified), the “% Inhibition” value was -4% and the Z score was 0.45. With `Cn1cc(NC(=O)c2cc3ccccc3o2)ccc1=O` the “% Inhibition” value was -4% and the Z score was 0.73. `COc1c[nH]c(C(=O)NC2CCCC2)cc1=O` was tested, and the “% Inhibition” value was -5% and the Z score was 0.85. `CC(=O)Nc1ccnc(Cc2ccccc2)n1` was tested, and the “% Inhibition” value was -8% and the Z score was 1.29. `Cc1cc(C(=O)NC2(c3ncccn3)CCOCC2)c(C)s1` was tested, and the “% Inhibition” value was -4% and the Z score was 0.7. For `CC(=O)N[C@H]1CCN(S(=O)(=O)c2sccc2Cl)C1`, the “% Inhibition” value was 0% and the Z score was -0.08. With `CCn1c(CCc2cccc(NC(=O)Nc3ccccc3)c2)nc2ccccc21` the “% Inhibition” value was 1% and the Z score was -0.11. In the case of `O=C(CCn1c(=O)[nH]c2ccsc2c1=O)NCc1ccccc1`, the “% Inhibition” value is reported as 59% and the Z score is reported as -1.7. `CCc1ccc(-c2cc(C(=O)Nc3ccc4nc(NS(C)(=O)=O)sc4c3)[nH]n2)cc1` was tested, and the “% Inhibition” value was -13% and the Z score was 1.27. In the case of `Cc1nn(-c2nc3ccccc3s2)c(O)c1C(c1ccc(Cl)c(Cl)c1)c1c(C)nn(-c2nc3ccccc3s2)c1O`, the “% Inhibition” value is reported as -10% and the Z score is reported as 0.88. With `O=C(C1CCC1c1ccc(F)cc1)N1CCCC(c2nc3ccc(F)cc3o2)C1` (stereo unspecified) the “% Inhibition” value was -10% and the Z score was 1.06. In the case of `CCNc1nc(C)cc(Nc2ccc(NS(=O)(=O)c3c(C)noc3C)cc2)n1`, the “% Inhibition” value is reported as 86% and the Z score is reported as -8.65. With `CC(C)(C)OC(=O)N1CCN(c2nnc(NC(=O)c3c(F)cccc3F)[nH]2)CC1` the “% Inhibition” value was -14% and the Z score was 1.7. `Cc1ccc(C)c(C(=O)Nc2cnc(-n3nc(C)cc3C)nc2)c1` was tested, and the “% Inhibition” value was 5% and the Z score was -0.75. With `O=C(Cn1cnc2ccc(Cl)cc2c1=O)NCCCc1ccccc1` the “% Inhibition” value was 2% and the Z score was -0.27. For `O=c1[nH]c(=O)n(S(=O)(=O)c2ccccc2)cc1F`, the “% Inhibition” value was 90% and the Z score was -12.13. In the case of `C[C@H]1CN(C2=Nc3ccc(C(F)(F)F)cc3Oc3ccccc32)CCN1C(=O)C1CCCCC1`, the “% Inhibition” value is reported as -10% and the Z score is reported as 0.96. With `Cc1cc(NC(=O)COc2ccccc2)nn1-c1ccc(Cl)cc1` the “% Inhibition” value was -3% and the Z score was 0.32. `O=c1c2ccoc2ccn1Cc1ccc(OC(F)F)cc1` was tested, and the “% Inhibition” value was -8% and the Z score was 0.89. For `Cc1cc(S(=O)(=O)N(C)CCC(=O)O)sc1C`, the “% Inhibition” value was -30% and the Z score was 2.75. In the case of `O=C(NCCc1ccccc1)NC1CCCC1`, the “% Inhibition” value is reported as -11% and the Z score is reported as 2.11. `CC1CC(C(=O)N2CCN(C(=O)Cc3c[nH]c4ccccc34)CC2)C1` (stereo unspecified) was tested, and the “% Inhibition” value was -3% and the Z score was 0.48. With `Cn1c(=O)c2c(-c3ccc(Br)cc3)n(-c3cccc4cccnc34)cc2n(C)c1=O` the “% Inhibition” value was -4% and the Z score was 0.72. With `C[n+]1ccccc1/C=C/c1c[nH]c2ccccc12` the “% Inhibition” value was 91% and the Z score was -8.06. In the case of `CN(c1ccc2c(c1)CCO2)S(C)(=O)=O`, the “% Inhibition” value is reported as 13% and the Z score is reported as -1.53. `Cc1ccc2c(c1)c(-c1ccccc1)c(-c1ccccc1)n2C[C@@H](O)CNCCCO` was tested, and the “% Inhibition” value was 1% and the Z score was -0.17. `CCn1ccc(C(=O)N2CCc3cc4ccc3[C@@H]2c2cccc(c2)OCCCNC(=O)c2cc(ccc2O)O4)cc1=O` was tested, and the “% Inhibition” value was 7% and the Z score was -1.26. `CCN1CCN(c2cccc(NC(=O)c3ccc4[nH]c5ccccc5c(=O)c4c3)c2)CC1` was tested, and the “% Inhibition” value was 92% and the Z score was -9.25. In the case of `CN(C)c1nc(N[C@H]2CCS(=O)(=O)C2)ncc1F`, the “% Inhibition” value is reported as -3% and the Z score is reported as 0.33. In the case of `CCOc1cc(CNc2cc(C)ccc2C)cc(Br)c1OCC(=O)Nc1ccccc1`, the “% Inhibition” value is reported as -2% and the Z score is reported as 0.3. `CCN1CCN(CCN2CC3(CCN(Cc4ccccc4C#N)CC3)OC2=O)CC1` was tested, and the “% Inhibition” value was 2% and the Z score was -0.49. `CC(C)(C)OC(=O)NCc1cccnc1NC(=O)Cc1ccoc1` was tested, and the “% Inhibition” value was 10% and the Z score was -1.94. With `Cc1nnc(CN(C)Cc2ccc3ccccc3n2)o1` the “% Inhibition” value was -21% and the Z score was 2.06. In the case of `CCc1cccc(NC(=O)Cn2ccc3ccc(-c4nnc(C)o4)cc32)c1`, the “% Inhibition” value is reported as 78% and the Z score is reported as -9.29. For `Oc1ccc2cc(CN3CCC[C@H](CN4CCCC4)C3)ccc2c1`, the “% Inhibition” value was 97% and the Z score was -3. For `CC12CN(S(=O)(=O)c3ccc4c(c3)OCCO4)C3(C(=O)NCCc4ccccc4)CC1CCC23C` (stereo unspecified), the “% Inhibition” value was -11% and the Z score was 1.42. `Cc1cc(CN(C)c2ccnc3cc(Br)cnc23)no1` was tested, and the “% Inhibition” value was 12% and the Z score was -0.99. In the case of `CCC(C)(CC)[C@@](O)(C#CC[N+]1(Cc2ccccc2Cl)CCCCC1)c1ccccc1`, the “% Inhibition” value is reported as 39% and the Z score is reported as -4.45. `Cc1cccc(N2CCO[C@@H](CF)C2)n1` was tested, and the “% Inhibition” value was 5% and the Z score was -0.46. With `c1ccc2cc(-c3ccc4ccccc4n3)ccc2c1` the “% Inhibition” value was 41% and the Z score was -1.59. In the case of `CCc1nnc2c(S(=O)(=O)N(Cc3cccc(Cl)c3)c3ccccc3)cccn12`, the “% Inhibition” value is reported as -17% and the Z score is reported as 2.2. With `CC(C)(C)c1ncc(-c2cc(F)cc3cccnc23)[nH]1` the “% Inhibition” value was -16% and the Z score was 1.82. For `N#Cc1cccc(CN2Cc3nc[nH]c3C[C@H]2C(=O)NCc2ccco2)c1`, the “% Inhibition” value was -5% and the Z score was 0.75. In the case of `CCn1cc(-c2nc(-c3ccccc3)no2)c(=O)c2cc(F)c(N3CCCCC3)cc21`, the “% Inhibition” value is reported as -9% and the Z score is reported as 1.55.
